Data: PubChem BioAssay
Activity calls are given as the source filed them. Unless noted, no rule for the calls is given here.

Tests used:
[1] = HepG2 liver cancer cell viability effects, profiling panel, resazurin fluorescence, 24 h, PK04 Diversity Set (AID 1172); conditions: higher = more signal
[2] = basal S. cerevisiae growth modulation, no modifier, primary screen, OD600, strain BY4716, 24 h, basal condition (AID 1173); conditions: OD600, 24 h, higher = more signal, called active from +8 up or from −8 down
[3] = MM1S myeloma cell viability, profiling panel, resazurin fluorescence, basal, 24 h, PK04 Diversity Set (AID 1174); conditions: higher = more signal, called active from +8 up or from −8 down;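 also: MM1S multiple myeloma cell line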
[4] = target: Dihydroorotate dehydrogenase (quinone), mitochondrial (Plasmodium falciparum (isolate 3D7)) (UniProt Q08210); assay: PfDHODH enzyme inhibitors, primary screen, biochemical, C-terminal His tag, absorbance 600 nm (AID 1175); conditions: DCIP absorbance 600 nm, higher = more signal, called active from +8 up or from −8 down;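 also: recombinant parasite enzyme with a five histidine tag at its C terminus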
[5] = P. aeruginosa biofilm formation inhibitors, primary screen, strain PAO1, LB-PBS medium, absorbance 600 nm (AID 1176); conditions: P. aeruginosa PAO1 growth/biofilm, A600, 12 h; higher = more signal
[6] = S. cerevisiae RM11-1a growth modifiers, primary screen, strain RM11-1a, OD600, basal, 24 h (AID 1177); conditions: OD600, 24 h, higher = more signal, called active from +8 up or from −8 down;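 also: cultures grown under basal conditions with no added stressor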
[7] = E. coli acrAB mutant growth effects, primary screen, E. coli filamentation inducers, strain DRC39, OD650, 24 h (AID 1178); conditions: higher = more signal, called active from +8 up or from −8 down;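 also: growth measured as culture turbidity by optical density at 650 nm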
[8] = E. coli acrAB mutant growth effects, primary screen, E. coli filamentation inducers, strain DRC39, OD650, 48 h (AID 1179);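 also: screen aims at cell division blockers that make cells filament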; conditions: E. coli DRC39 delta-acrAB growth, higher = more signal, called active from +8 up or from −8 down
[9] = RPMI8226 myeloma cell viability, profiling panel, resazurin fluorescence, basal, 24 h, PK04 Diversity Set (AID 1180); conditions: higher = more signal;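 also: RPMI8826 multiple myeloma cell line at 5000 cells per well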
[10] = target: E3 ubiquitin-protein ligase XIAP (Homo sapiens) (UniProt P98170); assay: XIAP binders, primary screen, biophysical, small-molecule microarray, fluorescence 635 nm (AID 1181); conditions: small-molecule microarray binding, higher = more signal;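 also: score merges 667 nm emission and signal to noise over triplicate slides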
[11] = test system: XIP peptide (Xip251-270) binding; assay: small-molecule binders of XIP peptide, primary screen, biochemical, small-molecule microarray, fluorescence 635/667 nm, 0.1 µg/mL protein (AID 1182); conditions: fluorescent protein binding, 635 nm, higher = more signal, called active from +8 up or from −8 down
XIP peptide (Xip251-270) = assay: small-molecule binders of XIP peptide, primary screen, biochemical, small-molecule microarray, fluorescence 635/667 nm, 0.5 µg/mL protein (AID 1183); conditions: small-molecule microarray binding, fluorescence 635 nm; higher = more signal
[12] = Plasmodium falciparum growth inhibition, primary screen, strain 3D7, DAPI fluorescence, 100 nL (AID 1184);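 also: parasites grown inside human red blood cells in medium with human serum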; conditions: P. falciparum 3D7 growth, 3 d, higher = more signal
[13] = target: Homeobox protein Hox-A13 (Mus musculus) (UniProt Q62424); assay: inhibitors of HoxA13-DNA binding, primary screen, biochemical, fluorescence polarization, labeled oligonucleotide (AID 1185); conditions: 15 min, higher = more signal, called active from +8 up or from −8 down
[14] = inhibitors of hydroxyurea-induced Chk1 phosphorylation, primary screen, imaging, HeLa, phospho-Chk1 antibody, percent positive cells (AID 1186); conditions: hydroxyurea-induced phospho-Chk1 immunofluorescence imaging, higher = more signal
[15] = inhibitors of hydroxyurea-induced Chk1 phosphorylation, primary screen, imaging, HeLa, phospho-Chk1 nuclear intensity (AID 1187); conditions: hydroxyurea-induced phospho-Chk1 immunofluorescence imaging, higher = more signal

E3 ubiquitin-protein ligase XIAP (Homo sapiens), sequence (P98170 whole entry, looked up): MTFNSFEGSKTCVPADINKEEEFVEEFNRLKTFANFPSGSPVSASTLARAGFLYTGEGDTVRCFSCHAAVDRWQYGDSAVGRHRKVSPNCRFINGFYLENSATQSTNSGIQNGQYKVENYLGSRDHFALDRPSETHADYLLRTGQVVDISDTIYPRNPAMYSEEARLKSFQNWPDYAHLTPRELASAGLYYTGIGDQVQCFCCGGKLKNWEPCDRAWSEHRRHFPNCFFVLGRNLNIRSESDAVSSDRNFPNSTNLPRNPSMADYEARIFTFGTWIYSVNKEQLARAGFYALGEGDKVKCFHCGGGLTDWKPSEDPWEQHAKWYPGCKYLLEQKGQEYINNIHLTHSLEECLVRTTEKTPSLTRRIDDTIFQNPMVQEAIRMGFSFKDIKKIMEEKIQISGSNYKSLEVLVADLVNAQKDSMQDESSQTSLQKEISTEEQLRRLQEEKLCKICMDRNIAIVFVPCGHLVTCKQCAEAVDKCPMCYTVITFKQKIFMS
Dihydroorotate dehydrogenase (quinone), mitochondrial (Plasmodium falciparum (isolate 3D7)), sequence (Q08210 whole entry, looked up): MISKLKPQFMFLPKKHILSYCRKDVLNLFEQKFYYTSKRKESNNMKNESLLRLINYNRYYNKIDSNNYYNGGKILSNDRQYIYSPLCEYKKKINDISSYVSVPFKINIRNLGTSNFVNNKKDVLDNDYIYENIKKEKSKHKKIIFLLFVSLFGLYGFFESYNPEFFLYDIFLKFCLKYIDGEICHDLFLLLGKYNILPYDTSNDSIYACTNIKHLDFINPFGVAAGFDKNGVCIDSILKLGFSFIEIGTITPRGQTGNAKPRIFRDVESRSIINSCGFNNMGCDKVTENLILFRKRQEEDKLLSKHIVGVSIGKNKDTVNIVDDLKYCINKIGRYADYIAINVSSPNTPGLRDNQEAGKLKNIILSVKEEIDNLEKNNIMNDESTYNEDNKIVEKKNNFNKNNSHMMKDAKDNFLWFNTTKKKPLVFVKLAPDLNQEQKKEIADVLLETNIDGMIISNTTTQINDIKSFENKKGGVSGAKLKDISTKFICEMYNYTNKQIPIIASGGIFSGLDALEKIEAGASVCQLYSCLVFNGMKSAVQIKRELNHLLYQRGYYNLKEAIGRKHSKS
Homeobox protein Hox-A13 (Mus musculus), sequence (Q62424 whole entry, looked up): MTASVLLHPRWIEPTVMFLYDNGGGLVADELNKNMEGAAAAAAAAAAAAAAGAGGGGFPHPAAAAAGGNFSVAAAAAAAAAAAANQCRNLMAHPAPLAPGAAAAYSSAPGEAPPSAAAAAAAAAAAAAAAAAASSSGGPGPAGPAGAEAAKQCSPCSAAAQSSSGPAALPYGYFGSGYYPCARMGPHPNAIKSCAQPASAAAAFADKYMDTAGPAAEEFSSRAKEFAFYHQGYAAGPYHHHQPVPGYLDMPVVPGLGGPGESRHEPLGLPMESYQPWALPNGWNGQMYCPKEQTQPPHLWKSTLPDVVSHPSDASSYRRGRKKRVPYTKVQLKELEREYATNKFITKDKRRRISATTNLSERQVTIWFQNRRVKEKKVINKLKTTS

Structure (SMILES) | z-score [1] | z-score [2] | z-score [3] | composite z-score [4] | z-score [5] | z-score [6] | z-score [7] | z-score [8] | z-score [9] | composite z-score [10] | composite z-score [11] | composite z-score (XIP peptide (Xip251-270)) | z-score [12] | z-score [13] | z-score [14] | z-score [15]
CC(=O)N1Cc2ccccc2C[C@@]2(N=C(c3ccc(OCCCO)cc3)O[C@H]2c2ccccc2)C1=O | -1.33 | -2.24 (inactive) | -4.82 (inactive) | -0.847 (inactive) | 1.76 (inactive) | 0.372 (inactive) | 1.62 (inactive) | 1.4 (inactive) | -4.8 | 0.0651 | 1.11 (inactive) | 0.887 | -2.24 | -3.3 (inactive) | -0.662 (inactive) | -0.681 (inactive)
O=C1C2C=CC(C(O)c3ccc(B(O)O)cc3)N(Nc3ccc([N+](=O)[O-])cc3)C2C(=O)N1c1ccccc1 (stereo not given) | 0.0107 | -17.3 (active) | -0.307 (inactive) | -3.05 (inactive) | 0.188 (inactive) | -22.9 (active) | -1.01 (inactive) | -0.657 (inactive) | -0.423 | 0.0823 | 0.432 (inactive) | 0.208 | 1.18 | -1.63 (inactive) | -0.169 (inactive) | -0.219 (inactive)
Cc1ccc([C@H]2C(C(=O)O)=C[C@@H](C(C)C)N2S(=O)(=O)c2ccc(C)cc2)cc1 | -0.357 | -0.502 (inactive) | -0.645 (inactive) | -0.695 (inactive) | 0.546 (inactive) | -0.577 (inactive) | -0.717 (inactive) | 0.0184 (inactive) | -1.4 | 0.0264 | 0.165 (inactive) | 0.386 | 1.65 | -4.3 (inactive) | -0.482 (inactive) | -1.01 (inactive)
O=C(NCC(O)CO)[C@@]1(Cc2ccccc2)N=C(c2ccc(OCCCO)cc2)O[C@H]1c1ccccc1 (stereo not given in full) | 0.531 | -2.2 (inactive) | 0.583 (inactive) | -0.507 (inactive) | 0.41 (inactive) | -0.547 (inactive) | 2.7 (inactive) | 0.249 (inactive) | 0.391 | 0.221 | 0.502 (inactive) | 0.801 | -1.22 | -4 (inactive) | -0.607 (inactive) | -0.29 (inactive)
CC(C)[Si]1(C(C)C)O[C@@H](c2ccccc2)c2cc(-c3ccc(-c4ccc(Cl)c(Cl)c4)o3)nc(CCc3ccccc3)c21 | -0.662 | -3.29 (inactive) | -0.701 (inactive) | -0.231 (inactive) | 0.726 (inactive) | 0.144 (inactive) | 0.231 (inactive) | -0.0564 (inactive) | -0.622 | -0.27 | -0.0577 (inactive) | -1.03 | 0.952 | -0.21 (inactive) | 0.0301 (inactive) | -0.289 (inactive)
